# Assay results: PubChem BioAssay AID1159580 (chemical genetic matrix, 2015)
# About 2,000 (36%) of roughly 5,500 compounds were called active. Not shown: some 18% with an inconclusive outcome. This is one part of the list. Unmarked numbers belong to inactive results. Rule as the data show it: active = normalized growth mostly below about 0.91 (no sharp cut-off); inconclusive = no clear call, values can overlap the other calls; inactive = mostly above about 0.92.
# Assay: chemical genetic growth profiling, strain panel (AID 1159580);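 also: tested at 20 µM; growth read once vehicle control cultures reached saturation at 30 °C; 1 = growth at the plate median or of vehicle wells; lower values mean less growth of the strain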
# Settings: growth OD
smiles,measurement,setting,value
CN[C@@H]1C(O)[C@@H](O[C@@H]2[C@@H](O)[C@H](O[C@H]3OC(CN)=CC[C@H]3N)[C@@H](N)C[C@H]2N)OC[C@]1(C)O (some centres undefined),normalized growth,"S. cerevisiae deletion strains, locus YJR075W, strain HOC1, hits give low values",1.02
same,normalized growth,"S. cerevisiae deletion strains, locus YKL009W, strain mrt4, hits give low values",1.01
same,normalized growth,"S. cerevisiae deletion strains, locus YKL068W, hits give low values",0.996
same,normalized growth,"S. cerevisiae deletion strains, locus YKL085W, strain MDH1 (second series), hits give low values",1
same,normalized growth,"S. cerevisiae deletion strains, locus YKL085W, strain MDH1, hits give low values",1
same,normalized growth,"S. cerevisiae deletion strains, locus YKL160W, strain elf1, hits give low values",1.02
same,normalized growth,"S. cerevisiae deletion strains, locus YKL190W, strain CNB1, hits give low values",1.02
same,normalized growth,"S. cerevisiae deletion strains, locus YKR001C, strain vps1, hits give low values",0.993
same,normalized growth,"S. cerevisiae deletion strains, locus YKR026C, strain gcn3, hits give low values",1
same,normalized growth,"S. cerevisiae deletion strains, locus YKR091W, strain srl3, hits give low values",1.01
same,normalized growth,"S. cerevisiae deletion strains, locus YLL001W, strain dnm1, hits give low values",1.03
same,normalized growth,"S. cerevisiae deletion strains, locus YLL026W, hits give low values",1.02
same,normalized growth,"S. cerevisiae deletion strains, locus YLL041C, strain sdh2, hits give low values",1.02
same,normalized growth,"S. cerevisiae deletion strains, locus YLR027C, strain aat2, hits give low values",1.02
same,normalized growth,"S. cerevisiae deletion strains, locus YLR039C, strain RIC1, hits give low values",1.13
same,normalized growth,"S. cerevisiae deletion strains, locus YLR058C, strain SHM2, hits give low values",1.02
same,normalized growth,"S. cerevisiae deletion strains, locus YLR102C, strain apc9, hits give low values",0.993
same,normalized growth,"S. cerevisiae deletion strains, locus YLR113W, strain HOG1, hits give low values",0.949
same,normalized growth,"S. cerevisiae deletion strains, locus YLR221C, strain rsa3, hits give low values",0.984
same,normalized growth,"S. cerevisiae deletion strains, locus YLR258W, strain gsy2, hits give low values",1.01
same,normalized growth,"S. cerevisiae deletion strains, locus YLR262C, strain YPT6 (second series), hits give low values",1.03
same,normalized growth,"S. cerevisiae deletion strains, locus YLR262C, strain YPT6, hits give low values",1.09
same,normalized growth,"S. cerevisiae deletion strains, locus YLR268W, strain sec22, hits give low values",1.01
same,normalized growth,"S. cerevisiae deletion strains, locus YLR320W, strain mms22, hits give low values",0.988
same,normalized growth,"S. cerevisiae deletion strains, locus YLR330W, strain CHS5, hits give low values",1.01
same,normalized growth,"S. cerevisiae deletion strains, locus YLR342W, strain FKS1 (second series), hits give low values",1.05
same,normalized growth,"S. cerevisiae deletion strains, locus YLR342W, strain FKS1, hits give low values",1.02
same,normalized growth,"S. cerevisiae deletion strains, locus YLR357W, strain rsc2, hits give low values",1.03
same,normalized growth,"S. cerevisiae deletion strains, locus YLR370C, strain arc18, hits give low values",1.02
same,normalized growth,"S. cerevisiae deletion strains, locus YLR371W, strain rom2, hits give low values",0.995
same,normalized growth,"S. cerevisiae deletion strains, locus YLR384C, strain iki3, hits give low values",1.01
same,normalized growth,"S. cerevisiae deletion strains, locus YLR418C, strain cdc73, hits give low values",1.02
same,normalized growth,"S. cerevisiae deletion strains, locus YML016C, strain PPZ1, hits give low values",1.02
same,normalized growth,"S. cerevisiae deletion strains, locus YML120C, strain ndi1, hits give low values",1.02
same,normalized growth,"S. cerevisiae deletion strains, locus YML124C, strain tub3, hits give low values",0.991
same,normalized growth,"S. cerevisiae deletion strains, locus YMR058W, strain fet3, hits give low values",1.03
same,normalized growth,"S. cerevisiae deletion strains, locus YMR078C, strain ctf18, hits give low values",0.996
same,normalized growth,"S. cerevisiae deletion strains, locus YMR125W, strain sto1, hits give low values",1
same,normalized growth,"S. cerevisiae deletion strains, locus YMR129W, hits give low values",1.01
same,normalized growth,"S. cerevisiae deletion strains, locus YMR205C, strain PFK2, hits give low values",1.02
same,normalized growth,"S. cerevisiae deletion strains, locus YMR223W, strain ubp8, hits give low values",1
same,normalized growth,"S. cerevisiae deletion strains, locus YMR231W, strain pep5, hits give low values",1
same,normalized growth,"S. cerevisiae deletion strains, locus YMR263W, strain SAP30, hits give low values",1.05
same,normalized growth,"S. cerevisiae deletion strains, locus YMR307W, strain GAS1, hits give low values",1.01
same,normalized growth,"S. cerevisiae deletion strains, locus YNL067W, strain RPL9B, hits give low values",1.04
same,normalized growth,"S. cerevisiae deletion strains, locus YNL071W, strain lat1, hits give low values",1.02
same,normalized growth,"S. cerevisiae deletion strains, locus YNL128W, strain TEP1, hits give low values",1.04
same,normalized growth,"S. cerevisiae deletion strains, locus YNL153C, strain GIM3, hits give low values",1.03
same,normalized growth,"S. cerevisiae deletion strains, locus YNL183C, strain NPR1, hits give low values",0.93
same,normalized growth,"S. cerevisiae deletion strains, locus YNL209W, strain ssb2, hits give low values",1.01
same,normalized growth,"S. cerevisiae deletion strains, locus YNL233W, strain BNI4, hits give low values",1.02
same,normalized growth,"S. cerevisiae deletion strains, locus YNL248C, strain rpa49, hits give low values",0.992
same,normalized growth,"S. cerevisiae deletion strains, locus YNL250W, strain rad50, hits give low values",1
same,normalized growth,"S. cerevisiae deletion strains, locus YNL271C, strain bni1, hits give low values",1
same,normalized growth,"S. cerevisiae deletion strains, locus YNL298W, strain CLA4, hits give low values",1
same,normalized growth,"S. cerevisiae deletion strains, locus YNL307C, strain MCK1, hits give low values",0.999
same,normalized growth,"S. cerevisiae deletion strains, locus YNL322C, strain KRE1 (second series), hits give low values",0.996
same,normalized growth,"S. cerevisiae deletion strains, locus YNL322C, strain KRE1, hits give low values",1.02
same,normalized growth,"S. cerevisiae deletion strains, locus YNR049C, strain mso1, hits give low values",1.04
same,normalized growth,"S. cerevisiae deletion strains, locus YNR052C, strain pop2, hits give low values",0.987
same,normalized growth,"S. cerevisiae deletion strains, locus YOL006C, strain TOP1, hits give low values",1.19
same,normalized growth,"S. cerevisiae deletion strains, locus YOL012C, strain htz1",2.02
same,normalized growth,"S. cerevisiae deletion strains, locus YOL147C, strain pex11, hits give low values",0.986
same,normalized growth,"S. cerevisiae deletion strains, locus YOR001W, strain rrp6, hits give low values",1.03
same,normalized growth,"S. cerevisiae deletion strains, locus YOR061W, strain CKA2, hits give low values",1.02
same,normalized growth,"S. cerevisiae deletion strains, locus YOR069W, strain VPS5, hits give low values",1.11 [resistant] (active)
same,normalized growth,"S. cerevisiae deletion strains, locus YOR070C, strain gyp1, hits give low values",1
same,normalized growth,"S. cerevisiae deletion strains, locus YOR080W, strain dia2, hits give low values",1
same,normalized growth,"S. cerevisiae deletion strains, locus YOR083W, strain WHI5, hits give low values",0.992
same,normalized growth,"S. cerevisiae deletion strains, locus YOR106W, strain vam3, hits give low values",1.03
same,normalized growth,"S. cerevisiae deletion strains, locus YOR136W, strain idh2, hits give low values",0.991
same,normalized growth,"S. cerevisiae deletion strains, locus YOR144C, strain elg1, hits give low values",0.991
same,normalized growth,"S. cerevisiae deletion strains, locus YOR184W, strain ser1, hits give low values",1.01
same,normalized growth,"S. cerevisiae deletion strains, locus YOR231W, strain MKK1, hits give low values",0.952
same,normalized growth,"S. cerevisiae deletion strains, locus YOR265W, strain rbl2, hits give low values",1
same,normalized growth,"S. cerevisiae deletion strains, locus YOR270C, strain vph1, hits give low values",1.05
same,normalized growth,"S. cerevisiae deletion strains, locus YOR290C, strain snf2, hits give low values",0.979
same,normalized growth,"S. cerevisiae deletion strains, locus YPL051W, strain arl3, hits give low values",1.01
same,normalized growth,"S. cerevisiae deletion strains, locus YPL055C, strain LGE1, hits give low values",1.09
same,normalized growth,"S. cerevisiae deletion strains, locus YPL078C, strain atp4, hits give low values",1.03
same,normalized growth,"S. cerevisiae deletion strains, locus YPL106C, strain sse1, hits give low values",1.02
same,normalized growth,"S. cerevisiae deletion strains, locus YPL240C, strain hsp82, hits give low values",1.01
same,normalized growth,"S. cerevisiae deletion strains, locus YPL256C, strain CLN2, hits give low values",0.96
same,normalized growth,"S. cerevisiae deletion strains, locus YPR119W, strain clb2, hits give low values",0.984
same,normalized growth,"S. cerevisiae deletion strains, locus YPR141C, strain kar3, hits give low values",1
same,normalized growth,"S. cerevisiae deletion strains, locus YPR163C, strain tif3, hits give low values",0.966
same,normalized growth,"S. cerevisiae deletion strains, locus YPR167C, strain met16, hits give low values",0.999
same,normalized growth,"S. cerevisiae deletion strains, strain wtn01, hits give low values",1.01
same,normalized growth,"S. cerevisiae strains, strain wild type, hits give low values",1.01
